Assay results taken from PubChem BioAssay AID2284159 (EPA ToxCast).
The source made the active and inactive calls. Rule for the calls: active = hit-call score of the fitted dose curve at least 0.9, where 1 is the maximum; inactive = score below 0.9.

molecular target: human Dopamine Receptor D2L, DRD2 (gene 1813) (UniProt P14416); test: ERF_FR_GPCR_hDRD2: Eurofins (ERF) G Protein-Coupled Receptor (GPCR) Radioligand Binding LeadHunter Assay for human Dopamine Receptor D2L Antagonism
Description: ERF_FR_GPCR_hDRD2 is a biochemical, single-readout assay that uses extracted gene-proteins in a cell-free assay. Measurements were taken 1 hour after chemical dosing in a 96-well plate. See D2L Human Dopamine GPCR Binding (Antagonist Radioligand) Assay, Cerep.ERF_FR_GPCR_hDRD2 is an assay component calculated from the ERF_FR_GPCR_hDRD2 assay. It is designed to measure radioligand binding using a type of binding reporter as detected by scintillation counting with radiometry technology.Data from the assay component ERF_FR_GPCR_hDRD2 was analyzed at the assay endpoint, ERF_FR_GPCR_hDRD2, in the positive analysis fitting direction relative to DMSO as the negative control and baseline of activity. Using a type of binding reporter, loss-of-signal activity can be used to understand changes in binding as they relate to gene DRD2. To generalize the intended target to other relatable targets, this assay endpoint is annotated to the gpcr intended target family, where the subfamily is dopamine.
Human cells are incubated for 60 minutes at room temprature with [3H]methyl-spiperone ligand (0.3 nM) and Butaclamol as control inhibitor.Test Sample Requirements: Minimum for 1) Screen: 60 ul of 10 mM stock -OR- 1 mg (pre-weighed) for 10 uM final testing. 2) Dose Response: 90 ul of 10 mM stock -OR- 1 mg (pre-weighed) for a top concentration at 10 uM.

human Dopamine Receptor D2L, DRD2 (gene 1813), sequence (P14416 whole entry, looked up): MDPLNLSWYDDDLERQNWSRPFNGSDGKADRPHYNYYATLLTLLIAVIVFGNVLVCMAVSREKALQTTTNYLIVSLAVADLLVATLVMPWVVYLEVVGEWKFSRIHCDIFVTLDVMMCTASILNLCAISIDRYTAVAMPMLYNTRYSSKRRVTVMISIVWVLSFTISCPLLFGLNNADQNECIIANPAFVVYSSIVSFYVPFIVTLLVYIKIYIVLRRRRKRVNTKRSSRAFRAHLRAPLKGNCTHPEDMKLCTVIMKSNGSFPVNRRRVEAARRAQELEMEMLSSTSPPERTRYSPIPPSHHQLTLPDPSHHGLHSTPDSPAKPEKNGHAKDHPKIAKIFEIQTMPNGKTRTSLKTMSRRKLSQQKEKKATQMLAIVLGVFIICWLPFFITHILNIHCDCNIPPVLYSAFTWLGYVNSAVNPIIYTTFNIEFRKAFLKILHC

Compound	AC50
O=C(/C=C/c1ccc(O)cc1)CC(=O)/C=C/c1ccc(O)cc1	1.55 µM (active)
